Only some compounds are listed: those with a hit (about 19% of all), similar ones and a draw of the others.
IL-1B inflam inh: inhibitors of inflammasome signaling (IL-1 beta secretion) | THP-1 LPS/ATP IL-1B secretion, AlphaLISA, 16 h; stronger effect = lower value | AID 743279 | 360,000 tested, 4.7% active | activity change, % at 57.5 µM; in the data active = activity change below about -50%; inconclusive = mostly about -30% to -49%
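Secreted IL-1B measured by AlphaLISA bead assay after 16 h compound exposure of THP-1 cells; compounds (final up to 57.5 uM) added 1 h before LPS (250 ng/mL) and ATP (1.25 mM) stimulation; lower signal means less secretion.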
DT40 TDP1 no CPT: qHTS for Inhibitors of human tyrosyl-DNA phosphodiesterase 1 (TDP1): qHTS in cells in absence of CPT | 420,000 tested, 15% active | Potency, µM (top dose mostly 46.2 µM), for the others: at the top dose activity change, negative = growth inhibition, usual class: inhibitors | DT40 Tdp1-/- hTDP1 cells, no CPT, ATP luminescence, 48 h | AID 686978, 2013; also: potency is read from the fitted curve at half-maximal effect; nearly all actives have a fitted effect of over 55% in size
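Growth kinetics read by CellTiter-Glo luminescence after ≥48 hr at 37 °C. Cells: DT40 Tdp1-/- stably carrying human TDP1, 400 per well, compound exposure in the absence of CPT (DMSO vehicle).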
DT40 TDP1 CPT: growth inhibition of DT40 Tdp1-/-;hTDP1 cells with camptothecin (screen for TDP1 inhibitors) | chicken DT40 Tdp1-/-;hTDP1 cells + 20 nM CPT, ATP luminescence, 48 h | Potency, µM (titrated, usually from 46.2 µM), for inactives: at the top dose activity change, negative = growth inhibition, most hits filed as inhibitors | 420,000 tested, 12% active; also: potency is read from the fitted curve at half-maximal effect; nearly all actives have a fitted effect of over 55% in size
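Chicken DT40 Tdp1-/- cells stably complemented with human TDP1 were seeded at 400 cells/well in medium containing 20 nM camptothecin, exposed to pin-transferred compounds, and grown at 37 °C for at least 48 hr. Viability was read as ATP luminescence.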
HT1080 IDH1KD tx: HT-1080 IDH1 knockdown cell toxicity (counter line); 360,000 tested, 2% active; Potency, µM (top dose mostly 46.1 µM), without a hit: top-dose activity, negative = toxicity, hits mostly cytotoxic; AID 686971; HT-1080 IDH1 knockdown viability, ATP luminescence, 48 h;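 also: potency is read from the fitted curve at half-maximal effect; 0% = DMSO wells and -100% = cell-free medium wells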
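HT-1080-IDH1KD cells (IDH1 knocked down), 750/well in RPMI with 5% FBS, treated with compound 48 h at 37 degrees C. Viability by CellTiter-Glo luminescence, normalised to DMSO and no-cell wells; concentration-response curves classed.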
HT1080NT lethal: kills 2HG-producing HT-1080-NT fibrosarcoma cells. 360,000 tested, 1.6% active. AID 686970. HT-1080-NT fibrosarcoma viability, CellTiter-Glo ATP luminescence, 48 h. Potency, µM (titrated, usually from 46.1 µM), for inactives: at the top dose activity, negative = less viability, actives largely listed as cytotoxic;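 also: NT is the 2HG producing partner of a matched IDH1 knockdown line; potency is read from the fitted curve at half-maximal effect; 0% = DMSO-treated cells and -100% = media-only wells without cells; nearly all actives have a fitted effect of over 55% in size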
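HT-1080-NT fibrosarcoma cells (2HG-overproducing), 750 cells/well in RPMI with 5% FBS, dosed after 2 h and incubated 48 h at 37C. CellTiter-Glo luminescence normalized to DMSO and no-cell wells; concentration-response curves fitted and classed.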
Starred values were filed as active, the others as inactive; u = inconclusive; x = no result given; [ ] = dose if it differs, or a comment. Unless noted, calls follow the shape of the dose curve; as a rule, active = well fitted curve in the direction sought with a large enough effect; inconclusive = small, poorly fitted or top-dose-only effect, or another doubt; inactive = no such curve, though single readings can be large; an effect the other way counts as inactive or inconclusive. Unless noted, % is scaled to controls: 0 for no effect and ±100 for the full control effect.

SMILES	IL-1B inflam inh	DT40 TDP1 no CPT	DT40 TDP1 CPT	HT1080 IDH1KD tx	HT1080NT lethal
O=C(COc1ccc(F)cc1)Nc1ccc2nc(SCC(=O)N3CCOCC3)sc2c1	x	12µM*	10µM*	x	x
CCOc1cc(NC(=O)c2ccco2)c(OCC)cc1NC(=O)Cc1ccc(OC)c(OC)c1	10	8.2µM*	u	-2%	-3%
Cc1csc(SCC(=O)Nc2nc(-c3ccccc3)cs2)n1	-10	u	u	6%	13%
CCc1ccc2c(c1)C(c1ccc([N+](=O)[O-])cc1)=NNC(c1ccc(F)cc1)=N2	-53*	u	21µM*	-14%	-6%
CN=c1scc(-c2ccc(Br)cc2)n1C	-10	-28%	-11%	0%	6%
CC(C)NC(=O)NC(=O)COC(=O)c1ncc(Cl)c(Cl)c1Cl	-63*	-7%	-5%	0%	-7%
CCCNC(=O)C1CC(=O)N(c2ccc(OCc3ccc(Cl)cc3)cc2)C1 (stereo unspecified)	15	8.2µM*	u	-4%	-16%
CCOC(=O)N1CCN(C(=O)C2CCN(C(=O)c3ccccc3C)CC2)CC1	-103*	1µM*	0.92µM*	u	u
CCCN1CNc2c(c(=O)[nH]c(=S)n2CCC(C)C)C1	x	u	-22%	9%	0%
O=C(OCN1C(=O)c2ccccc2C1=O)c1ccc(Cl)nc1	9	-8%	-13%	16%	19%
Cc1cc(N2CCN(C)CC2)nc2ccc(NC(=S)NCCN3CCc4ccccc4C3)cc12	-1	u	u	-26%	-11%
CCOC(=O)c1ccc(NC(=O)NC2CC3CCC(C2)N3Cc2nnnn2C(C)(C)C)cc1 (stereo unspecified)	14	-17%	-10%	-6%	-25%
CCc1cc2c(cc3c(=O)n(CCCC(=O)NCc4ccccc4Cl)nc(CC)n32)s1	x	23µM*	u	x	x
OC(COc1ccc2c(c1)CCC2)CN1CCN(c2ccccc2F)CC1 (stereo unspecified)	-53*	-9%	-10%	-3%[9.24 µM]	u
Cc1cc2nc(-c3ccccc3)c(CC3CCCCC3)n2c(C)c1Br	33	15µM*	23µM*	u	-19%
CC(=O)c1cccc(Nc2cc(C)nc3ccc(C)cc23)c1	-6	u	u	u	18µM*
CCCCCc1cc(=O)oc2c(C(CCN3CCCCC3)c3ccc(OC)cc3)c(OC)cc(OC)c12 (stereo unspecified)	u	16µM*	u	-22%	u
CCc1nc(NCC2CCCO2)c(C#N)c2c1COC(C)(C)C2 (stereo unspecified)	-17	-10%	u	-1%	6%
CC(C)CN1CCC(=O)N([C@H](CO)c2ccccc2)CC1	10	7%	-6%	4%	5%
COc1ccc(Cl)cc1NC(=O)Cn1cnc2sc(C)c(S(=O)(=O)N3CCN(c4ccccc4OC)CC3)c2c1=O	x	7.3µM*	7.3µM*	x	x
CCOC(=O)c1cnc(NCc2ccc(Cl)cc2)c2ccccc12	x	-24%	u	x	x
CC(C)c1ccc(C2(C)NC(=O)N(CC(=O)NCC3COc4ccccc4O3)C2=O)cc1 (stereo unspecified)	-7	u	u	4%	-3%
COc1ccc(N2C(=O)C3C4C=CC(CC4)C3C2=O)c([N+](=O)[O-])c1 (stereo unspecified)	-15	-38%	u	-2%	3%
O=C(CC(O)c1ccncc1)c1ccccc1O (stereo unspecified)	-63*	u	u	u	u
O=C(c1ccccc1)c1nn(-c2cccc(Cl)c2)c2nc(-c3ccccc3)cc(=O)n12	-13	u	-30%	1%	0%

Source: PubChem (National Center for Advancing Translational Sciences (NCATS))
